Reference: publication PMC4336329 (PLoS ONE, 2015)
The campaign covered roughly 310,000 compounds. About 14,000 (4.5%) showed an effect of 50% or more. The effect is printed as a negative number. The full list was thinned out, with strong results kept by preference.

target: human ether-à-go-go-related gene (hERG) potassium channel (human, UniProt Q12809); test: primary screen, population patch clamp on CHO cells stably expressing hERG; higher = less effect of the substance
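Also: peak tail current of the secondary pulse compared with the same well before compound.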

human ether-à-go-go-related gene (hERG) potassium channel, sequence (Q12809 whole entry, looked up): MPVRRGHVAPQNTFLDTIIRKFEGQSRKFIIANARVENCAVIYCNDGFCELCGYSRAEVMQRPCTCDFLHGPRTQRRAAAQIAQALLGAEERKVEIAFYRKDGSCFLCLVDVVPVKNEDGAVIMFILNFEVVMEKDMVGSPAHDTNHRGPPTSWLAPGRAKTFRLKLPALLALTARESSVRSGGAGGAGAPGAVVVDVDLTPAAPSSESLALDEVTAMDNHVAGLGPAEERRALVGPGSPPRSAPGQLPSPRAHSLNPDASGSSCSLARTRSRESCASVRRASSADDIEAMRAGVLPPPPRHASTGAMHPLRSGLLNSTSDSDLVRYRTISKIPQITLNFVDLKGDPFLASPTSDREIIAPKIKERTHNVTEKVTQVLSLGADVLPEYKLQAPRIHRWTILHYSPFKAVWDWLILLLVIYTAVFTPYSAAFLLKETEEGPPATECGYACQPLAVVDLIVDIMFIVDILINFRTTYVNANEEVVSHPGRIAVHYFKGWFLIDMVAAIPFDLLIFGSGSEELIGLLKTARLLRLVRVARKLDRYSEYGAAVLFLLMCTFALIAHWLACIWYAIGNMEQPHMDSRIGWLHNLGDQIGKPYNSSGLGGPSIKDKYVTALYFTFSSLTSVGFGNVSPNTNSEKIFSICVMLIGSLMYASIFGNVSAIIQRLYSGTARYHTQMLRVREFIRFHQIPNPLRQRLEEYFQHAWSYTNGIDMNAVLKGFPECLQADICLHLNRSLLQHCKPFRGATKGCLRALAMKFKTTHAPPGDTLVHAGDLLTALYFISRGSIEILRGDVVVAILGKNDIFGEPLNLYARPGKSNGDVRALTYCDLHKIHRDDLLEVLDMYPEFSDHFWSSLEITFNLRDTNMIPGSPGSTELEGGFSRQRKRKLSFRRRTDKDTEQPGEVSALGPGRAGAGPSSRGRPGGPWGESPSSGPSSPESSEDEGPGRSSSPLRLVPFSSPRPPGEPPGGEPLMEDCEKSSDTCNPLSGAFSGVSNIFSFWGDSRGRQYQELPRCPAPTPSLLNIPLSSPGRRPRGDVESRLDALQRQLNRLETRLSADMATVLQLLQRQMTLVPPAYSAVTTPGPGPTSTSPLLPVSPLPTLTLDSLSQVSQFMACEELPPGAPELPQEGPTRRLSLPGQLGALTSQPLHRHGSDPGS

Row | Compound | hERG current change (%, negative = inhibition) at 10uM
1 | CC(C)CCN1CCN(Cc2nc3c(s2)CCCC3)CC1CCO (centres unmarked) | -28.2%
2 | CC(C)Cn1c(N)c(C(=O)COC(=O)CCNS(=O)(=O)c2ccccc2)c(=O)n(C)c1=O | -48.4%
3 | O=C(COC(=O)CCC(=O)c1cccs1)Nc1cc(S(=O)(=O)N2CCOCC2)ccc1Cl | -53.5%
4 | CN1CCN(C(=O)CN(CCc2ccccc2)S(C)(=O)=O)CC1 | 11%
5 | Cc1ccc(C(=O)c2nc(C(=O)NCCO)nc3ccccc23)cc1 | 25.8%
6 | CC1CCC(C(C)C)C(OC(=O)Cn2c(-c3ccc(Br)cc3)[n+](C)c3ccccc32)C1.[Cl-] (centres unmarked) | -78.3%
7 | O=C(Nc1cccc(Cl)c1)NC1CCCCC1 | 8.14%
8 | OC(CSc1ccccc1Cl)CN1CCN(c2ccc(F)cc2)CC1 (centres unmarked) | -57.4%
9 | COc1nc(NCCO)nc(Nc2ccc([N+](=O)[O-])cc2)n1 | -40.2%
10 | CCC1Oc2ccc(C)cc2N(CC(=O)NCc2cccc(OC)c2)C1=O (centres unmarked) | -8.94%
11 | O=C(CCC(=O)c1ccccc1)NCc1cccc(C(F)(F)F)c1 | 4.89%
12 | COc1cccc(CNS(=O)(=O)c2c(C(=O)N3CCCCC3)c(C)n(C)c2C)c1 | 9.63%
13 | COc1cccc(CC2(CO)CCCN(Cc3ccc(OC(F)F)cc3)C2)c1 (centres unmarked) | -68.6%
14 | COc1ccccc1/C=C/CN1CCCC(CO)(Cc2cccc(Cl)c2)C1 (centres unmarked) | -69.6%
15 | CCc1cc2c(SCC(=O)NC3CCS(=O)(=O)C3)ncnc2s1 (centres unmarked) | -1.87%
16 | COCCN(C(=O)c1ccc(NC2CC2)c([N+](=O)[O-])c1)c1c(N)n(CC(C)C)c(=O)[nH]c1=O | -5.42%
17 | CC(=O)C1=C(O)C(=O)N(c2ccc(Br)cn2)C1c1ccccc1F (centres unmarked) | 10.6%
18 | O=C(Nc1ccc(Cl)cc1F)c1cccc2ccccc12 | 12.2%
19 | COCCCNC(=O)Cn1ccc(N)nc1=O | 11.4%
20 | COc1ccc2ncc(S(=O)(=O)c3ccccc3)c(N3CCC4(CC3)OCCO4)c2c1 | -63.3%

Row | Compound | hERG current change (%, negative = inhibition) at 10uM
21 | Cc1ccccc1C(=O)NC1CCN(CC(=O)Nc2ccccc2Cl)CC1 | -14.4%
22 | Cc1ccc(NC(=O)Nc2c(C)n(C)n(-c3ccccc3)c2=O)cc1C | 13.1%
23 | O=[N+]([O-])c1ccc(/C=N/Nc2nc(N3CCCC3)nc(N3CCCC3)n2)o1 | 1.41%
24 | O=[N+]([O-])c1ccccc1C1Nc2cccc3cccc(c23)N1 | 11.8%
25 | Fc1ccc(Nc2nnns2)cc1 | 18.2%
26 | COc1ccc(Cn2c(=O)[nH]c3cc(C(=O)Nc4ccccc4C)ccc32)cc1 | 2.66%
27 | CCOc1ccc(-n2c(SCc3nc(-c4cccs4)no3)nnc2-c2ccncc2)cc1 | -59.7%
28 | Cc1oc(-c2cccc(Cl)c2)nc1CN1CCCC(C(=O)NCc2ccco2)C1 (centres unmarked) | -73%
29 | Cc1ccc(C2=NCCn3c2c2ccc([N+](=O)[O-])cc2[n+]3[O-])cc1 | -7.51%
30 | Cc1cc(C)cc(NC(=O)CN2CCN(C(=O)C3CCCO3)CC2)c1 (centres unmarked) | 7.51%
31 | O=C(Nc1ccccc1N1CCCC1)c1ccc(Cl)cc1Cl | 8.88%
32 | CC1CCN(Cc2ccc(NC(=O)C3CCN(c4nnc(-n5cccc5)s4)CC3)cc2)CC1 | 1.05%
33 | O=C(Nc1ccc(S(=O)(=O)Nc2ncccn2)cc1)C1COc2ccccc2O1 (centres unmarked) | 11.1%
34 | CCOC(=O)c1nnn(-c2nonc2N)c1CN(CC)CC | -7.44%
35 | COc1ccc(Nc2nc(N3CCOCC3)nc(N3CCOCC3)n2)cc1 | 11.7%
36 | Cc1ccc(C(=O)N/C(=C\c2ccccc2F)c2nc(=S)[nH][nH]2)cc1 | 14.4%
37 | COc1ccc(C2Nc3ccccc3C(=O)N2Cc2ccco2)cc1CN1C(=O)c2ccccc2C1=O (centres unmarked) | -20.7%
38 | CCN(CCCNC(=O)COc1cc(=O)n(C)c2ccccc12)c1cccc(C)c1 | -51%
39 | O=C(CNC(=O)c1cccc(Br)c1)N/N=C/c1cccnc1 | -14%
40 | Cc1ccc(C(=O)NCCN2CCOCC2)cc1Cl | -17.7%

Row | Compound | hERG current change (%, negative = inhibition) at 10uM
41 | CN(C(=O)COC(=O)c1cc(S(=O)(=O)N2CCCCC2)ccc1N1CCOCC1)C1CCS(=O)(=O)C1 (centres unmarked) | -6.63%
42 | Nc1ccc2sc(N)nc2c1 | 12.2%
43 | Cc1nc(C(=O)Nc2ccccc2Cl)cc2c1[nH]c1ccccc12 | 0.837%
44 | COc1ccc2cc1Oc1ccc(cc1)C[C@H]1c3cc(c(OC)cc3CCN1C)Oc1c(OC)c(OC)cc3c1[C@@H](C2)N(C)CC3 | -57.4%
45 | CC12CCC(C(=O)NCCN3CCCCC3)(CC1=O)C2(C)C (centres unmarked) | -2.12%
46 | CCOC(=O)C1CCN(Cc2ccc(C(=O)OC)cc2)CC1 | -14.6%
47 | Cc1ccc(S(=O)(=O)N(C)C)cc1NC(=S)N(CCC#N)Cc1cccnc1 | -10.3%
48 | CC(C)n1c(N2CCN(C(=O)Nc3ccccc3)CC2)nc2ccccc21 | -14.6%
49 | COc1cccc(CN2CC(C(=O)NCc3cccc(N4CCCC4)c3)CCC2=O)c1 (centres unmarked) | -5.08%
50 | CCCCNC(=O)C1c2ccccc2C(=O)N(c2ccc(OC)cc2)C1c1ccc(OC)cc1 (centres unmarked) | -18.6%
51 | COc1cc(CNCCN2CCOCC2)ccc1OCc1c(Cl)cccc1Cl.Cl | -50.6%
52 | COc1cccc(NC(=O)CCC(=O)Nc2cccc(OC)c2)c1 | 10.5%
53 | CS(=O)(=O)Nc1ccc(C2=NN(S(C)(=O)=O)C(c3ccccc3)C2)cc1 (centres unmarked) | -73.6%
54 | CC1(C)CC(O)C(C)(C)N1O (centres unmarked) | 3.9%
55 | CCC(=O)n1nc(-c2ccc(Cl)cc2)nc1N | 3.71%
56 | CCN(CC)CC(=O)Nc1ccc(C)cc1C(=O)c1ccccc1 | -19.5%
57 | Cc1nc2ccc(S(=O)(=O)NCC(=O)NCc3ccc(Cl)cc3)cc2s1 | 17.4%
58 | Cc1ccc(S(=O)(=O)CC(=O)N2CCN(c3ccccc3F)CC2)cc1 | -16.8%
59 | COc1ccccc1N1CCN(C2CCCN(Cc3cc(F)cc(F)c3)C2)CC1 (centres unmarked) | -6.62%
